From PubChem BioAssay AID504648 (National Center for Advancing Translational Sciences (NCATS), 2011) come the findings set out here.

Structures are written as SMILES. Hit rate of the full screen: of about 390,000 compounds, about 610 (0.16%) were called active. Not shown: some 4% with an inconclusive outcome. The entries come from a sample that favours actives as a whole. A call without a number means that no potency is given here. A number with no mark means an inactive call. The call rests on the fitted dose curve; in most records, active means well fitted inhibition curve with a large enough effect; inconclusive means small, poorly fitted or top-dose-only effect, or effect the other way, or another doubt; inactive means no such curve, though single readings can be large or run the other way.
Potency means the concentration at half of the fitted maximal effect.

A short description of the test: Nrf2 qHTS screen for inhibitors: counterscreen for cytotoxicity. To be noted: A549 ARE-Fluc cells, CellTiter-Fluor viability, 18-24 h; series mostly up to 46 µM. Put shortly: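 A549 ARE-Fluc cells in 5% FBS OPTI-MEM, 5000 cells/well, rested 2 h then exposed to compounds in concentration-response for 18-24 h at 37 °C. Viability by CellTiter-Fluor fluorescence (Ex 405/Em 525) after 30 min; luciferase luminescence (BugLite, 15 min, RT) read afterwards.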
In the case of `C=CCNC(=O)c1ccc2nc(-c3ccco3)c(-c3ccco3)nc2c1`, the Potency entry is “inactive”.
The same measure, in the same setting: in the case of `COc1cccc(NC(=O)Nc2ccc3c(c2)N(C)C(=O)c2ccccc2S3)c1` it was “inactive”; in that of `COC(=O)c1ccccc1S(=O)(=O)Nc1ccc(OC)cc1`, “inactive”; in that of `O=C1CCc2cc(S(=O)(=O)Nc3cccc(Oc4ccccc4)c3)ccc2N1`, “inactive”.
The same measure, in the same setting: in the case of `O=S(=O)(c1cccc(C(F)(F)F)c1)N1CCN(c2nc(-c3cccs3)nc3ccccc23)CC1` it was “inactive”; in that of `Oc1ccc(Cl)cc1C1C=C(c2ccc3c(c2)OCO3)NC(c2c(F)cccc2Cl)N1` (configuration not stated), “inactive”.
Still for that read-out and setting: in the case of `COc1ccc(C2/C=C\CN(Cc3ccco3)C(C)C(=O)N2Cc2ccc(F)cc2)cc1` (configuration not stated) it was “inactive”.
In the case of `Cc1c(C=O)n(C)n(-c2ccccc2)c1=O`, the Potency result is “inactive”.
The same measure, in the same setting: the value for `COc1ccccc1NC(=O)CSC1=Nc2ccccc2C2=NC(CC(=O)NCc3cccs3)C(=O)N12` (configuration not stated) was “inactive”; that for `C/C(=N\NC(=O)Cc1ccc(Cl)cc1)c1ccccn1` was 2.31 µM (active); that for `COc1cc(OC)c2c(c1C(CCN1CCCCC1)c1ccc(N(C)C)cc1)OC(=O)CC2c1ccc(N(C)C)cc1` (configuration not stated) was “inactive”.
Same read-out and setting: in the case of `CCCN1CCC(=O)N(C(CSc2ccc(C)cc2)Cc2ccccc2)CC1` (configuration not stated) it was “inactive”; in that of `COc1ccc(Cn2c(C(=O)O)c(CNCc3cccc(OC)c3)c3ccc(C)cc32)cc1`, 8.2 µM (active); in that of `O=C1c2ccccc2C(=O)N1c1ccc(S(=O)(=O)N2CCOCC2)c2ccccc12`, “inactive”.
On to `Cc1ccc(CN2CCCn3nc(C(=O)NCc4ccccc4Cl)cc3C2=O)cc1`, for which the Potency entry was “inactive”.
As to `O=C(c1ccc2c(=O)n(Cc3ccco3)c(=S)[nH]c2c1)N1CCCC1`, the Potency result was “inactive”.
The same measure, in the same setting: in the case of `COc1cc(NC(=O)c2[nH]cnc2C(N)=O)cc(C(=O)Nc2cccc(C(F)(F)F)c2)c1` it was 20.6 µM (active).
The same measure, in the same setting: the value for `CC(=O)c1ccc(NC(=O)CSc2c(C(C)C)cnc3c2c(=O)n(C)c(=O)n3C)cc1` was “inactive”.
On the same count and under the same terms, the value for `CNC(=O)[C@]1(C(F)(F)F)C[C@H](CCc2ccccc2)CCCO1` was “inactive”.
For the compound `Cc1ccc(Cn2ncc3c4sc(C)cc4n(C)c3c2=O)c(C)c1`, the Potency result is “inactive”.
Still for that read-out and setting: in the case of `CCCN(CCC)C(=O)C1CCCN(c2ncnc3c2nc2n3CCCCC2)C1` (configuration not stated) it was “inactive”.
The same measure, in the same setting: in the case of `CCOC(=O)c1c(C)[nH]c(C)c1S(=O)(=O)N(C)CC(=O)N1CCN(c2ccccc2)CC1` it was “inactive”; in that of `COc1ccc(C2=Nn3c(nnc3-c3ccccc3O)SC2)cc1`, “inactive”; in that of `O=[N+]([O-])c1ccc(S(=O)(=O)N2CCN(c3nc(-c4ccccc4)nc4ccccc34)CC2)cc1`, “inactive”.
On the same count and under the same terms, in the case of `Cc1c(Cl)cccc1-c1ccc(CNCCCSc2nnnn2C)o1` it was “inactive”.
In the case of `Cc1cc(Nc2cccc(C(F)(F)F)c2)nc2ccc(NC(=O)c3ccc(=O)[nH]c3)cc12`, the Potency entry was “inactive”.
On the same count and under the same terms, the value for `O=[S+]([O-])(c1ccc2c(c1)OCCO2)N1CCN([S+](=O)([O-])c2c(Cl)cc(Cl)cc2Br)CC1` was “inactive”; that for `Cc1ccc(OCCSc2nc(-c3cccs3)nc3cc(=O)[nH]n23)cc1Cl` was “inactive”.
Still for that read-out and setting: the value for `O=C(Nc1ncc([N+](=O)[O-])s1)C1COc2ccccc2O1` (configuration not stated) was 20.6 µM (active); that for `CN1CCOc2cc(S(=O)(=O)N3CCN(S(=O)(=O)c4c(F)cccc4F)CC3)cnc21` was “inactive”; that for `CCc1ccc(NC(=O)Cn2c(=O)n(CCC(=O)NCc3ccc4c(c3)OCO4)c(=O)c3ccccc32)cc1` was “inactive”.
Still for that read-out and setting: in the case of `Cc1cc(Nc2cc(N3CCN(C)CC3)nc(Sc3ccc(NC(=O)C4CC4)cc3)n2)n[nH]1` it was “inactive”.
For `Cc1ccc(-c2nc(=N)sn2Cc2ccccc2)cc1`, the Potency result was “inactive”.
In the case of `Cc1ccc(S(=O)(=O)NC(C(=O)N2CCOCCOCCOCCOCC2)c2ccccc2)cc1` (configuration not stated), the Potency result was “inactive”.
Turning to `CNC(=O)CN1C(=O)c2cccnc2Sc2ccccc21`, the Potency entry was “inactive”.
On the same count and under the same terms, the value for `Cc1cc2c(s1)c1cnn(Cc3cc(F)c(Cl)cc3Cl)c(=O)c1n2C` was “inactive”; that for `CCN1CCN(CCCNC(=O)c2ccc3c(c2)sc2nc(-c4ccc(OC)cc4)cn23)CC1` was “inactive”; that for `COc1ccc(-c2ccc3ncnc(NCc4cccs4)c3c2)cc1OC` was “inactive”.
Regarding `O=C(CCC1N=C2c3ccccc3N=C(SCc3ccccc3F)N2C1=O)NCCc1ccccc1` (configuration not stated), the Potency entry was “inactive”.
On the same count and under the same terms, in the case of `Cc1cc(NS(=O)(=O)c2ccc3oc(=O)c4ncn(C)c4c3c2)ccc1Br` it was “inactive”; in that of `Cc1ccc(CNC(=O)C2(C(F)(F)F)C/C(=C\CCO)CCCO2)o1` (configuration not stated), “inactive”.
The same measure, in the same setting: in the case of `COc1ccc(C2=NC(c3ccncc3)=Nc3ccc(Br)cc3N2)cc1` it was “inactive”; in that of `Cc1ccc(CNS(=O)(=O)c2ccc(C(=O)N(C)C)s2)cc1`, “inactive”.
Still for that read-out and setting: the value for `CCOc1ccc(NC(=O)C(CC(C)C)N2Cc3ccccc3C2=O)cc1` (configuration not stated) was “inactive”.
`COc1cc(Cl)c(C)cc1NC(=O)CCc1nc2cccnc2n1Cc1cccs1`: the Potency result was “inactive”.
On the same count and under the same terms, the value for `C=C1CCN(C(CC(C)C)C(=O)NCc2cc(OC)c(OC)c(OC)c2)S(=O)(=O)c2ccccc21` (configuration not stated) was “inactive”.
The same measure, in the same setting: the value for `Cc1ccc(NC(=O)C(Cc2ccccc2)NS(=O)(=O)c2ccc3c(c2)oc(=O)n3C)cc1C` (configuration not stated) was “inactive”; that for `CCOc1ccc(Br)cc1S(=O)(=O)Nc1cccc(S(=O)(=O)N(CC)CC)c1` was “inactive”; that for `O=C1C[C@@H](c2ccc3ccccc3c2)N1S(=O)(=O)c1ccccc1[N+](=O)[O-]` was “inactive”.
Consider `CCOc1ccc(CNCc2c(C(=O)O)c(C)n(Cc3cccc(OC)c3)c2C)cc1OC`, for which the Potency entry was “inactive”.
On the same count and under the same terms, the value for `CC1CC(=NNC(=O)C2COc3ccccc3O2)CC(C)(C)C1` (configuration not stated) was “inactive”.
The same measure, in the same setting: the value for `COc1ccc(C2/C=C\CN(C(=O)c3ccc(C)cc3)C(Cc3ccccc3)C(=O)N2Cc2ccc(F)cc2)cc1` (configuration not stated) was “inactive”; that for `COc1cc(F)c(S(=O)(=O)N2CCCN(S(=O)(=O)c3ccc(N)cc3)CC2)c(F)c1` was “inactive”.
On the same count and under the same terms, in the case of `Cc1onc(-c2ccc(F)cc2F)c1C(=O)Nc1cccc(C(F)(F)F)c1` it was “inactive”.
Take `Cc1cc(C)n2ncc(C(=O)Nc3cccc(C#N)c3)c2n1`: the activity change, negative = cytotoxicity is -5.38% [at 9.26 µM].
As for `O=C(NCC1CC1)C1(C(F)(F)F)C/C(=C\CCO)CCCO1` (configuration not stated), the Potency result was “inactive”.
On the same count and under the same terms, the value for `COc1cc(OC)c2ccc(=O)oc2c1C(CCN1CCN(c2ccccc2)CC1)c1ccc2c(c1)OCO2` (configuration not stated) was 23.1 µM (active).
Same read-out and setting: in the case of `Oc1ccc(Br)cc1C1C=C(c2ccc3c(c2)OCO3)NC(c2ccc(Cl)cc2)N1` (configuration not stated) it was “inactive”; in that of `COc1cc(/C=N/NC(=O)Nc2ccccc2)ccc1OCCOc1ccccc1C`, 5.8 µM (active).
The same measure, in the same setting: in the case of `Cc1ccc(C)c(CN2C(=O)c3ccccc3S(=O)c3ccc(C(=O)N4CCOCC4)cc32)c1` (configuration not stated) it was “inactive”.
Turning to `CCOc1ccc(-c2n[nH]c3c2C(c2ccccc2OC)N(c2ccc(Br)cc2)C3=O)cc1` (configuration not stated), the Potency result was “inactive”.
The same measure, in the same setting: the value for `O=C(/C=C/c1ccc([N+](=O)[O-])o1)NNC(=O)c1ccc(F)cc1` was 14.6 µM (active); that for `COc1ccc(C2Nc3ccc(NC(=O)COC(C)=O)cc3C(=O)N2Cc2ccccc2)cc1COc1ccc(NC(C)=O)cc1` (configuration not stated) was “inactive”; that for `CC(/C=C/c1ccco1)=N/NC(=O)C1COc2ccccc2O1` (configuration not stated) was “inactive”.
Still for that read-out and setting: the value for `COc1cc(C(CCN2CCN(c3ccccc3)CC2)c2c(OC)cc(OC)c3ccc(=O)oc23)cc(OC)c1OC` (configuration not stated) was “inactive”; that for `OCCNc1ncnc2oc(-c3ccco3)c(-c3ccco3)c12` was “inactive”.
The same measure, in the same setting: in the case of `Cc1ccc(OCCn2c(CNc3ccccc3C)nc3ccccc32)cc1` it was “inactive”; in that of `COc1ccc(CN2CCC(=O)c3ccccc3S2(=O)=O)cc1`, “inactive”.
With `Cc1ccc(S(=O)(=O)Nc2ccccc2CNc2c(C)n(C)n(-c3ccccc3)c2=O)cc1`, the Potency result was “inactive”.
Still for that read-out and setting: in the case of `CC(=O)Nc1cc(C(=O)NCc2ccc(F)cc2)ccc1Sc1ccc(F)cc1` it was “inactive”; in that of `Cc1ccc(-c2nc3ccccn3c2Nc2ccc(F)cc2)o1`, “inactive”; in that of `CCN1/C(=C\c2ccc3ccccc3[n+]2CC)Sc2cc(C)ccc21`, 23.1 µM (active).
Still for that read-out and setting: in the case of `C/C=C/c1ccc(OCCOc2ccc(C=O)cc2OC)c(OC)c1` it was “inactive”.
The same measure, in the same setting: in the case of `Cc1ccc(-c2nnc3ccc(SCC(N)=O)nn23)cc1` it was “inactive”.
In the case of `O=C(NCc1ccccn1)[C@]1(C(F)(F)F)C[C@H](CCc2ccccc2)CCCO1`, the Potency entry is “inactive”.
With `O=C(COc1ccccc1)Nc1ccc(N2CCN(C(=O)c3cccs3)CC2)cc1`, the Potency entry is “inactive”.
Turning to `O=C(Nc1cccc2cccnc12)C(F)(F)F`, the Potency result was “inactive”.
